Compounds without any hit were thinned out: in the full panel of roughly 83,000, 20% have a hit.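 Results are percent growth after 48 hours of single-concentration exposure. 100 means growth as in untreated cells, lower positive values show inhibition; negative values down to -100 show cell death.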 A number with no mark means an inactive call. Active and inactive are the calls of the source.

This assay relates to HT29 colon. Nature of the assay: NCI-60 one-dose screen, 48 h (100 = growth as untreated, 0 = no growth, -100 = all killed). As to conditions: 10 µM unless noted. How it is done:
Growth inhibition of the HT29 human tumor cell line is measured as a screen for anti-cancer activity. Cells are grown in 96 well plates and exposed to the test compound for 48 hours. Compounds are tested at a single concentration, which is 10^-5 M for most compounds. The reported endpoint is percent growth (GI% or GIPRCNT), where numbers from 0 - 100% represent growth inhibition, and numbers from -100% - 0 represent cell death. For example, a value of 40 represents 60% growth inhibition. A value of 0 means no net growth occurred over the course of the experiment. A value of -40 indicates 40% of cells at the beginning of the experiment died by the end of the experiment. A value of -100 means all cells are dead at the end of the experiment.
NCI-60 Human Tumor Cell Lines Screen was performed using the standard one-dose NCI protocol, which is described in more detail at https://dtp.cancer.gov/discovery_development/nci-60/default.htm.
Compounds with GIPRCNT values below 10 were considered active. Activity score was based on GIPRCNT using the following formula: […]
Score is 0 for GIPRCNT values of 100 or above, 50 for GIPRCNT values of 0, and 100 for GIPRCNT values of -100.
On to `C/C(=N/NC(N)=S)c1ccc(Nc2nc(SCC(C)C)nc(-c3ccc(F)cc3)c2C#N)cc1`, for which the growth is 15%.
Consider `Clc1ccc(-c2cn3cc(Cc4ccc(Cl)c(Cl)c4)sc3n2)cc1`, for which the growth is 90.5%.
Then `COc1ccc(/C=C/C(=O)c2ccc(NC(=O)CSc3nnc(-c4ccc5nc(-c6ccc(Cl)cc6)[nH]c5c4)o3)cc2)cc1`, with 106%.
As to `CN(C)CCCNc1c2ccc(Cl)cc2nc2c1oc1ccc(Cl)cc12`, the growth is -45.6% (active).
As to `O=C(N/N=C/c1ccc([N+](=O)[O-])o1)c1[nH]c2ccc(Br)cc2c1-c1ccccc1`, the growth was 9.21% (active).
Turning to `N#Cc1nc(-c2ccccc2)oc1N1CC[C@@H](CO)C1`, the growth is 107%.
Regarding `COc1cc(/C=C/C(=O)c2cc(OC)c(OC)c(OC)c2)ccc1OCc1ccccc1`, the growth is 5.03% (active).
Then `Cc1nc2cnc(N)c(C#Cc3cncc(C(=O)Nc4ccc(Cl)c(C(F)(F)F)c4)c3)c2nc1C`, with 31.5%.
The result for `N#Cc1c(-c2ccc(F)cc2)nc2c(C#N)c(Nc3ccccc3)nn2c1N` reads 102%.
Then `CCCC(=O)NC(c1cccc(N(C)C)c1)c1cc(C)c2cccnc2c1O` (stereo not given), with 91.6%.
Regarding `CCOC(=O)c1c(Nc2ccccc2)nn2c(N)c(C#N)c(-c3ccccc3)nc12`, the growth was 92.1%.
`CN1C(=S)N(C)C2C1NN=C1SC(c3ccccc3)=CC(=O)N12` (stereo not given): the growth is 103%.
With `CS(=O)(=O)Nc1ccc(-c2nn(-c3ccc(S(C)(=O)=O)cc3)cc2/C=C/C(=O)c2ccc(NC(=O)CO[N+](=O)[O-])cc2)cc1`, the growth was 104%.
Then `NC(=O)c1cc(-c2ccc3ncnc(N4CCc5cc(F)c(Cl)cc54)c3c2)cnc1N`, with 21%; and `CC1=C(C)C(=O)C(Nc2cccc(C(F)(F)F)c2)=C(Cl)C1=O`, with 103%.
With `COc1ccc(NC(=O)c2sc3nc(-c4cnccn4)cc(-c4cccs4)c3c2N)cc1`, the growth is 20.8%.
Take `COc1ccc(C(=O)/C=C/c2ccc(OCc3ccc(Cl)cc3)c(OC)c2)cc1OC`: the growth is 63.7%.
Regarding `C#Cc1nc(C2=C(C)C(O)/C(=N/O)C2)cs1` (stereo not given), the growth is 113%.
As for `COc1cc(/C=C/C(=O)c2cc(OC)c(OC)c(OC)c2)ccc1Oc1nc(NCCO)nc(N2CCOCC2)n1`, the growth is -21.5% (active).
On to `CN1CCN(Cc2ccc(NC(=O)c3cncc(C#Cc4cnc5ccc(N6CCSCC6)nn45)c3)cc2C(F)(F)F)CC1`, for which the growth was -50.1% (active).
The result for `CN(C)CCCOc1c2ccc(Cl)cc2nc2c1oc1ccc(Cl)cc12` reads -77.6% (active).
Then `CC(=O)Oc1ccccc1C(=O)Nc1cc(C(C)C)ccc1C`, with 91.5%; and `Cc1ccc(C(=O)Nc2cccc(C(F)(F)F)c2)cc1Nc1nc(-c2cnccn2)nc2c1cnn2C`, with 32.9%.
Then `C=CCn1c(SCC(=O)c2ccc(Br)cc2)nnc1-c1c[nH]c2ccccc12`, with 104%.
Turning to `OC1CCN(CCCOc2c3ccccc3nc3c2oc2ccc(Cl)cc23)CC1`, the growth is 1.25% (active).
Take `CCOC(=O)c1sc(N)c(C(=O)OCC)c1C`: the growth is 43.4%.
Then `O=c1[nH]c2ccc(Cl)cc2cc1CSc1ccccc1Nc1nccc(-c2ccc(Cl)cc2)n1`, with 109%; and `Cc1cc2nc3c4cc(Cl)ccc4n(CC(=O)NCCN(C)C)c3nc2cc1C`, with -75.5% (active); and `CC(C)(C)Nc1nc2c(OCCc3ccccc3)cccn2c1-c1ccccc1Cl`, with -47.3% (active).
The result for `O=C(c1ccc(O)cc1)C1[C@H](c2ccc(Cl)cc2)[C@@H](c2ccccc2)NC12C(=O)Nc1ccc(Cl)cc12` (stereo not given in full) reads 4.23% (active); that for `CC(=O)c1ccc(Nc2nc(SC(C)C)nc(-c3ccccc3)c2C#N)cc1`, 99.6%.
Take `Cc1cc(C(=O)Nc2sc3c(c2C(N)=O)CCC(=O)C3)ccc1OCCN1CCCCC1`: the growth is 96.2%.
For `O=C(N/N=C/c1ccc(Br)s1)c1[nH]c2ccc(Br)cc2c1-c1ccccc1`, the growth was 5.61% (active).
With `O=C1C2=C(C(=O)c3c(O)cccc31)C(c1ccco1)c1sc(=O)[nH]c1S2` (stereo not given), the growth was 12.5%.
Then `Cc1ccc(CNS(=O)(=O)/N=C2\NC(=O)NC2=C(Cl)Cl)cc1`, with 15.7%; and `COc1ccc(NC2=CC(=O)C(C)=C(C)C2=O)cc1`, with 109%.
The result for `COc1ccc2[nH]cc(-c3cc(N)n4nc(-c5c[nH]c6ccc(OC)cc56)cc4n3)c2c1` reads -56.1% (active).
With `O=C(CSc1nnc(-c2ccc3nc(-c4ccc(Cl)cc4)[nH]c3c2)o1)Nc1ccc(C(=O)/C=C/c2ccc(Cl)cc2)cc1`, the growth was 100%.
Then `CC(C)(C)Nc1nc2c(OCCc3ccccc3)cccn2c1-c1cccc(F)c1`, with -14.2% (active); and `COc1ccc(N/N=C/c2c(-c3ccc(S(C)(=O)=O)cc3)nc3ccccn23)cc1`, with 64.4%.
